Source: PubChem BioAssay (NCI)
“And” between values parts separate entries of the source, which are not always exact repeats. Equal entries are not always repeated. The panel holds about 83,000 compounds, 20% with a hit somewhere; the sample as a whole holds those more often.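 In brief: 96-well plates, 48 h treatment, single concentration, percent growth endpoint.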 A number with no mark means an inactive call. The source made the active and inactive calls. Rule for the calls: active = growth percent below 10; inactive = the rest.

Tested on: MDA-MB-468 breast
Test: NCI-60 one-dose screen, 48 h (100 = growth as untreated, 0 = no growth, -100 = all killed)

Q: Which growth (10 µM) does the source give for `COc1ccc(C(=O)/C=C/c2ccc(OCc3cccc(C(F)(F)F)c3)c(OC)c2)cc1OC` here?
A: 68.9%

Q: And the growth (100 µM)?
A: -2.26% (active)

Q: Which results are given for `CS/C(=C\c1ccc(C(=O)c2ccc(C)cc2)n1C)S(C)=O` (stereo not given)?
A: growth (10 µM): 86.1%; growth (100 µM): 30.8%

Q: Which results are given for `O=c1ccn(C2CC(O)C(COC(c3ccccc3)(c3ccccc3)c3ccccc3)O2)c(=O)[nH]1` (stereo not given)?
A: growth (10 µM): 101%; growth (100 µM): 41.5%

Q: With `CC1(C)OB(c2ccc(Cn3cc(F)c(=O)[nH]c3=O)cc2)OC1(C)C` as the compound, how does the growth (10 µM) read?
A: 105%

Q: And the growth (50 µM)?
A: 13%

Q: Which growth (10 µM unless noted) does the source give for `O=c1c2c(=NCCN3CCCC3)cc3c(=O)n(CCCN4CCOCC4)c(=O)c4ccc(c(O)n1CCCN1CCOCC1)c2c4-3` here?
A: -49.4% (active)

Q: Which results are given for `CNC(=O)c1cc(Oc2ccc(CC(=O)Nc3cc(C(C)(C)C)nn3C)cc2)ccn1`?
A: growth (1 µM): 28.7%; growth (10 µM): 2.05% (active); growth (30 µM): 19.7%

Q: Which results are given for `CC(=O)/C=C/c1ccc(OCc2ccc(Cl)cc2)cc1`?
A: growth (10 µM): 109%; growth (100 µM): 1.46% (active)

Q: For `C=CCc1cc(OC)c(O)c(OC)c1`, which growth (10 µM unless noted) is on record?
A: 112%

Q: How did the growth (10 µM) turn out when `Cc1[nH]c(-c2nc3ccccc3[nH]2)c(C)c1C(=O)NC(C)C1CCCCC1` (stereo not given) was run?
A: 59.8%

Q: And the growth (100 µM)?
A: -87.1% (active)

Q: Which results are given for `O=c1[nH]cc(F)c(=O)[nH]1`?
A: growth (10 µM): 64.4%; growth (50 µM): 58.6%

Q: Which growth (10 µM unless noted) does the source give for `CCCCNc1nnc2n(Cc3ccccc3)c(=O)c3c4c(sc3n12)CCCC4` here?
A: 34.7%

Q: Which growth (0.005 µM) does the source give for `CN(C)CCNc1ncc(F)c(-c2cnc3cc(-c4cnn(C)c4)ccn23)n1` here?
A: 103%

Q: And the growth (30 µM)?
A: 84.5%

Q: With `COc1ccc(-c2cscc2N)cc1` as the compound, how does the growth (10 µM) read?
A: 96.4%

Q: And the growth (100 µM)?
A: 38.7%

Q: Which growth (10 µM) does the source give for `O=C(/C=C/c1cccc(Oc2ccc(Cl)cc2)c1)c1ccccc1` here?
A: 110%

Q: And the growth (100 µM)?
A: -36.3% (active)

Q: `COc1ccc(OC)c(/C=C2\Oc3cc(OCCCN4CCCC4)ccc3C2=O)c1` was tested. Which growth (10 µM unless noted) did it give?
A: 77.7%

Q: `CC#C[C@]1(O)CC[C@H]2[C@@H]3CCC4=CC(=O)CCC4=C3[C@@H](c3ccc4c(c3)OCO4)C[C@@]21C` was tested. Which growth (10 µM) did it give?
A: 66.6%

Q: What about the growth (100 µM) of the same compound?
A: -15.2% (active)

Q: With `CC(=O)O[C@H]1C(=O)[C@@]2(C)[C@H]([C@H](OC(=O)c3ccccc3)[C@]3(O)C[C@H](OC(=O)[C@H](O)[C@@H](NC(=O)c4ccccc4)c4ccccc4)C(C)=C1C3(C)C)[C@]1(OC(C)=O)CO[C@@H]1C[C@@H]2O` as the compound, how does the growth (2.5 µM) read?
A: -25.5% (active)

Q: What about the growth (5 µM) of the same compound?
A: -21.9% (active)

Q: And the growth (10 µM)?
A: -19.1% (active)

Q: For `S=C(c1cccs1)N1CCN(c2cccc(Cl)c2)CC1`, which growth (10 µM unless noted) is on record?
A: 85.8%

Q: Which results are given for `CCc1ccccc1-n1c(N)c(C#N)c(-c2ccc(OC)c(OC)c2)c(C#N)c1=O`?
A: growth (10 µM): 107%; growth (100 µM): 47.4%

Q: How did the growth (0.0025 µM) turn out when `COc1cccc2c1C(=O)c1c(O)c3c(c(O)c1C2=O)C[C@@](O)(C(=O)CO)C[C@@H]3OC1CC(N)C(O)C(C)O1` (stereo not given in full) was run?
A: 95.2%

Q: What about the growth (2.5 µM) of the same compound?
A: 10.4%

Q: Which growth (10 µM) does the source give for `O=C(O)c1c(Cl)c(Cl)c(Cl)c(Cl)c1-c1c2cc(I)c(=O)c(I)c-2oc2c(I)c(O)c(I)cc12` here?
A: 115% and 111% and 77.5%

Q: And the growth (100 µM)?
A: -39.6% (active)

Q: `CC(C)(C)c1cc(NC(=O)Cc2ccc(-c3cnc4cc(-c5cnn(CCN6CCOCC6)c5)ccc4n3)cc2)no1` was tested. Which growth (10 µM) did it give?
A: 22.2%

Q: What about the growth (30 µM) of the same compound?
A: -1.53% (active)

Q: With `CN(C)C(=O)c1ccc(SC(=S)NCc2ccccc2)cc1` as the compound, how does the growth (10 µM) read?
A: 93.9%

Q: And the growth (100 µM)?
A: -27.4% (active)

Q: How did the growth (10 µM) turn out when `O=c1ccn2c(n1)OC1CC2OC1COC(c1ccccc1)(c1ccccc1)c1ccccc1` (stereo not given) was run?
A: 102%

Q: What about the growth (100 µM) of the same compound?
A: 56.9%

Q: With `CC(=O)/C=C/c1ccc(N(C)Cc2ccc(C(C)(C)C)cc2)cc1` as the compound, how does the growth (10 µM) read?
A: 86%

Q: What about the growth (100 µM) of the same compound?
A: -71.8% (active)

Q: With `CCCCCCCCCCCCCCCc1ccc(Cl)c(O)c1Cl` (tested in a mixture with another compound) as the compound, how does the growth (0.25 µM) read?
A: 8.94% (active)

Q: And the growth (10 µM)?
A: 103%

Q: What does the source list for `COc1ccc(Cl)cc1C(=O)NCCc1ccc(S(=O)(=O)NC(=O)NC2CCCCC2)cc1`?
A: growth (10 µM): 103% and 118%; growth (100 µM): 63.2%

Q: Which results are given for `COc1ccc(C(=O)/C=C/c2ccc(OCc3ccc(Cl)cc3)cc2)cc1OC`?
A: growth (10 µM): 83.3%; growth (100 µM): 27.8%

Q: How did the growth (10 µM unless noted) turn out when `CCOC(=O)N1C=CC2C=CC1C1C=CC=CC2N1C(=O)OCC` (stereo not given) was run?
A: 53.1%

Q: Which growth (10 µM unless noted) does the source give for `Cn1ccnc1C(=O)/C=C/c1ccc(C(=O)Nc2ccc(Cl)cc2)cc1` here?
A: 12.1%
